Calls of active or inactive are those of the source. Entries that show only a call come without a potency. The call rests on the fitted dose curve; in most records, active means well fitted activation curve with a large enough effect; inconclusive means small, poorly fitted or top-dose-only effect; inactive means no such curve, though single readings can be large or run the other way.

In PubChem BioAssay AID493185 (National Center for Advancing Translational Sciences (NCATS), 2011) one finds Potency data, which are given here for 18 compounds.
Potency means the concentration at half of the fitted maximal effect.

The nature of the assay: Counterscreen for Identifying a Potential Treatment of Ataxia-Telangiectasia: Hit Validation. The note with it: cell-free AlphaLISA/AlphaScreen artifact counterscreen, PBS only, no cells; series mostly up to 76.9 µM. The gist of the method:
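Cell-free AlphaLISA counterscreen: compounds (up to 76.7 uM final) in PBS with detection mix of anti-pKAP1 and anti-KAP1 antibodies on donor/acceptor beads plus lysis buffer, incubated 6 hr at 25C before AlphaScreen read.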
As to `CCN(CC)c1ccc2cc(-c3nc4ccccc4[nH]3)c(=O)oc2c1`, the Potency was 4.63 µM (active). Next, `COc1ccc(C2c3ccc(O)cc3Oc3ncn(CC(C)C)c(=N)c32)cc1` (stereo not drawn): “inactive”; `CCN(c1ccccc1)S(=O)(=O)c1ccc(Cl)c(C(=O)N(CC2CCCO2)C2CCS(=O)(=O)C2)c1` (stereo not drawn): “inactive”; `O=C(O)c1ccc(-c2nc3ccccc3s2)o1`: “inactive”. In the case of `CNC(=O)c1ccc(-c2cc3onc(-c4ccccc4)c3c(=O)n2C)cc1` it was “inactive”; in that of `Cc1ccc(OCC(=O)N(Cc2cccs2)C2CCS(=O)(=O)C2)cc1C` (stereo not drawn), “inactive”.

As to `CCOC(=O)CN(C(=O)CSc1nnc(COc2ccc(OC)cc2)n1CC)c1ccccc1`, the Potency result was “inactive”. Next, `COc1ccc(Cl)cc1NC(=O)C[n+]1cccc(C)c1`: “inactive”; `N#CCN1C(=O)C(=O)N(Cc2cccc(Cl)c2)C1=O`: “inactive”.

Turning to `NC(=O)c1cc2ccccc2o/c1=N/NC(=O)c1cccc(F)c1`, the Potency entry is “inactive”. Next, `CC(CCc1ccccc1)NC(=O)COC(=O)c1ccc(F)cc1` (stereo not drawn): “inactive”; `COc1ccccc1-n1c(SCC(N)=O)nc2sc3c(c2c1=O)CCC3`: “inactive”; `C(=N\Nc1ccccn1)/c1c[nH]c2ccccc12`: “inactive”. Next, `N#C/C(=C/c1ccc(F)cc1)C(N)=S`: “inactive”. Next, `CCn1c2ccccc2c2c3ncc4cccn4c3ccc21`: 41.2 µM (active); `Cc1oc2ccc(OCc3ccc(Br)cc3)cc2c1C(=O)O`: “inactive”; `OC1(CC#CCN2CCCCC2)c2ccccc2-c2ccccc21`: “inactive”. Consider `COc1ccc(C2/C=C\CN(S(=O)(=O)c3ccc4ccccc4c3)CC(=O)N2Cc2ccc(F)cc2)cc1` (stereo not drawn), for which the Potency entry is “inactive”.
